Test results: the supplement of paper PMC7156485
± gives the standard deviation of the averaged measurements.

Tests used:
Conditions in all cases: concentration: 10 µM; 24 h
HCC1569 [1] = test: cell number relative to DMSO (% of DMSO); higher = more cells (less growth inhibition / toxicity)
Method in brief: (§1)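 HCC1569 and TDF cells were seeded at 800 per well in 384-well plates in RPMI with 10% FBS and treated with compounds at 10 µM for 24 h at 37 °C, in triplicate. After fixation in 3.7% formaldehyde, cells were stained with a rabbit anti-H1.0 antibody, an AlexaFluor 647 secondary and DAPI, and six fields per well were imaged at ×10. H1.0 nuclear intensity or cell number is given as percent of the plate control, using the median of replicates, with HCC1569 values smoothed for positional effects.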

TDF [2] = test: as above
Method in brief: as §1

TDF [3] = test: H1.0 immunofluorescence intensity relative to DMSO (% of DMSO); higher = stronger H1.0 induction, active = 120 or more
Method in brief: as §1

HCC1569 [4] = test: H1.0 immunofluorescence intensity relative to DMSO (% of DMSO); higher = stronger H1.0 induction, active = 140 or more
Method in brief: as §1
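Throughout, for H1.0 immunofluorescence intensity relative to DMSO: TDF is a line of transformed human dermal fibroblasts of mesenchymal origin.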
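Throughout, for cell number relative to DMSO: TDF denotes transformed human dermal fibroblasts of mesenchymal origin.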

SMILES	cell number (HCC1569 [1])	cell number (TDF [2])	H1.0 immunofluorescence intensity (TDF [3])	H1.0 immunofluorescence intensity (HCC1569 [4])
O=C(COc1ccc(Cl)cc1)NC1CCC(NC(=O)COc2ccc(Cl)cc2)CC1 (centres undefined)	104	100	90.5 (inactive)	92.9 (inactive)
NC(=O)c1ncn(C2OC(CO)C(O)C2O)n1 (centres undefined) [Ribavirin]	97.5 ± 3	105 ± 3.3	94.5 (inactive)	112 (inactive)
O=C(NC(NC(=S)Nc1ccc(F)c([N+](=O)[O-])c1)C(Cl)(Cl)Cl)C(c1ccccc1)c1ccccc1 (centres undefined)	58.2	58.3	108 (inactive)	190 (active)
CCN1CCCC1CNC(=O)c1c(OC)ccc(I)c1O (centres undefined)	106	91	96.7 (inactive)	88.1 (inactive)
CC(C)n1cnc2c(NCc3ccccc3)nc(NCCCO)nc21 [Bohemine]	91.4	87.5	100 (inactive)	106 (inactive)
CC(C(=O)O)c1ccc2c(c1)Cc1cccnc1O2 (centres undefined) [Pranoprofen]	98.6	94.7	103 (inactive)	102 (inactive)
CN[C@H](CC(=O)O)C(=O)O [N-Methyl-D-aspartic acid]	104	109	85.2 (inactive)	98.8 (inactive)
N=S(=O)([O-])Cc1noc2ccccc12.[Na+] [Zonisamide sodium]	104	117	92.2 (inactive)	98.6 (inactive)
Nc1nc(OCc2ccccc2)c2[nH]cnc2n1 [O6-benzylguanine]	102	96.6	101 (inactive)	95.8 (inactive)
O=C1NCN(c2ccccc2)C12CCN(CCCC(c1ccc(F)cc1)c1ccc(F)cc1)CC2 [Fluspirilene]	82.7 ± 16	87.1 ± 7.5	106 (inactive)	126 (inactive)
CCNC(=O)CC[C@H](N)C(=O)O [L-Theanine]	103	103	102 (inactive)	95.6 (inactive)
CC(C(=O)O)c1ccc(CC2CCCC2=O)cc1 (centres undefined) [loxoprofen]	103	95.9	88.6 (inactive)	92.6 (inactive)
COC(=O)C1=C(C)NC(C)=C(C(=O)OC)C1c1ccccc1[N+](=O)[O-] [Nifedipine]	99.06 ± 0.47	102 ± 7	94.7 (inactive)	104 (inactive)
Br.CCSC(=N)N [S-Ethylisothiourea hydrobromide]	102	109	97.1 (inactive)	88 (inactive)
CC1CCC2C(C)C(OC(=O)CCC(=O)O)OC3OC4(C)CCC1C32OO4 (centres undefined) [Artesunate]	87.2 ± 1.8	88.2 ± 5.5	99.1 (inactive)	124 (inactive)
N=c1nc(N2CCCCC2)cc(N)n1O [Minoxidil]	99.9 ± 3.1	105 ± 3.1	92 (inactive)	103 (inactive)
COc1ccc2[nH]c(I)c(CCNC(C)=O)c2c1 [2-Iodomelatonin]	100	111	92 (inactive)	93.2 (inactive)
OCC1OC(OC2OC=CC3C(O)C4OC4(CO)C23)C(O)C(O)C1O (centres undefined) [Catalpol]	105	106	96.6 (inactive)	89.4 (inactive)
O=C(NCCNCC(O)COc1ccc(O)cc1)N1CCOCC1.O=C(O)C=CC(=O)O (centres undefined) [Xamoterol hemifumarate]	104	98.5	88.7 (inactive)	109 (inactive)
C=C1C(=CC=C2CCCC3(C)C2CCC3C(C)CCCC(C)(C)O)CC(O)CC1O (centres undefined) [1,25-Dihydroxyvitamin D3]	104	106	95.2 (inactive)	98.6 (inactive)
COC1C(OC(=O)c2ccc(C)[nH]2)C(O)C(Oc2ccc3c(O)c(NC(=O)c4c[nH]c(C(=O)Nc5c(O)c6ccc(OC7OC(C)(C)C(OC)C(OC(=O)c8ccc(C)[nH]8)C7O)c(C)c6oc5=O)c4C)c(=O)oc3c2C)OC1(C)C (centres undefined) [Coumermycin A1]	94.7	100	93.5 (inactive)	101 (inactive)
CCCCCOC(=O)Nc1nc(=O)n(C2OC(C)C(O)C2O)cc1F (centres undefined) [Capecitabine]	102	98.9	101 (inactive)	95.7 (inactive)
CN(Cc1cnc2nc(N)nc(N)c2n1)c1ccc(C(=O)NC(CCC(=O)O)C(=O)O)cc1 (centres undefined) [Methotrexate]	81.7	86.5	92.8 (inactive)	87 (inactive)
O=C(O)C=Cc1cc(Br)c(Br)c(Br)c1Br [Casein Kinase II Inhibitor III, TBCA]	98.7	113	92.9 (inactive)	105 (inactive)
COC(C)(C)CCCC(C)CC=CC(C)=CC(=O)O (centres undefined) [Methoprene acid]	104	91.9	98 (inactive)	94.6 (inactive)
O=c1c(-c2ccc(O)cc2)coc2cc(O)ccc12 [Daidzein]	101 ± 2.1	107 ± 14	92.4 (inactive)	94.6 (inactive)

SMILES	cell number (HCC1569 [1])	cell number (TDF [2])	H1.0 immunofluorescence intensity (TDF [3])	H1.0 immunofluorescence intensity (HCC1569 [4])
NCC(O)c1ccc(O)c(O)c1.O=C(O)C(O)C(O)C(=O)O (stereo not drawn) [Norepinephrine-(+)-tartrate L (-)]	100	99.2	91.4 (inactive)	105 (inactive)
COC(=O)C1=C(C)NC(C)=C(C(=O)OCCN(C)Cc2ccccc2)C1c1cccc([N+](=O)[O-])c1.Cl (centres undefined) [Nicardipine hydrochloride]	96.7	103	99.2 (inactive)	100 (inactive)
CCCCCC=CCC=CCC1OC1CC=CCCCC(=O)O (centres undefined) [8,9-Epoxyeicosatrienoic acid]	103	101	97.7 (inactive)	104 (inactive)
C[n+]1cccc(C(=O)O)c1.[Cl-]	99.8	94	101 (inactive)	92.9 (inactive)
CC12CCc3occc3C1CCC13CC(CCC12)C(O)(CO)C3 (centres undefined) [Cafestol]	103	101	103 (inactive)	88.2 (inactive)
NNC(=O)c1ccncc1 [Isoniazid]	105	104	89.6 (inactive)	110 (inactive)
O=C(CCCN1CC=C(n2c(=O)[nH]c3ccccc32)CC1)c1ccc(F)cc1 [Droperidol]	107	98.1	91.1 (inactive)	89.2 (inactive)
O=C(c1ccc(F)cc1)C1CCN(CCn2c(=O)[nH]c3ccccc3c2=O)CC1 [Ketanserin]	101	105	91.7 (inactive)	117 (inactive)
O=C1OC(CN2CCOCC2)CN1/N=C/c1ccc([N+](=O)[O-])o1 (centres undefined)	102	96.5	96.7 (inactive)	104 (inactive)
CC12CCC(=O)C=C1CCC1C2C(O)CC2(C)C1CCC2(O)C(=O)COC(=O)CCC(=O)[O-].[Na+] (centres undefined) [Hydrocortisone 21-hemisuccinate sodium]	99.5	99.5	82.6 (inactive)	125 (inactive)
Cc1cc(NC(=O)CS(=O)(=O)c2cn(Cc3cc(Br)ccc3F)c3ccccc23)no1	82.5	99.6	90 (inactive)	151 (active)
COc1cc2oc(-c3ccc(O)c(O)c3)cc(=O)c2c(O)c1OC	75	82	91.1 (inactive)	118 (inactive)
CCCCCCCCC=CCC=CCC=CCCCC(=O)NCCO [Mead ethanolamide]	104	95.8	108 (inactive)	96.2 (inactive)
COc1cc2c(c(OC)c1OC)-c1c(cc3c(c1OC)OCO3)CC(C)C(C)(O)C2OC(=O)c1ccccc1 (centres undefined) [Schisantherin A]	106	95	98.5 (inactive)	97.7 (inactive)
N#Cc1c(-c2ccccc2)cc(-c2cc(Br)ccc2O)[nH]c1=O [PIM1 Kinase Inhibitor II]	103	105	93.5 (inactive)	114 (inactive)
O=c1[nH]cc(F)c(=O)[nH]1 [5-Fluorouracil]	81.345 ± 0.068	92.4 ± 4.8	97.7 (inactive)	94.5 (inactive)
COc1cc2ncnc(Nc3ccc(Cl)cc3Cl)c2cc1OC [Ste11 MAPKKK Activation Inhibitor]	83.8	97.5	89.8 (inactive)	130 (inactive)
Cl.O.O.c1ccc2c(c1)CN1CCCC1=N2 [Desoxypeganine]	101	109	89.6 (inactive)	86.8 (inactive)
CCCN1CCCC[C@H]1C(=O)Nc1c(C)cccc1C.Cl.O	99.7	103	99 (inactive)	113 (inactive)
O=C1CCCC(=O)C1C(=O)c1ccc(C(F)(F)F)cc1[N+](=O)[O-] [2-[2-nitro-4-(trifluoromethyl)benzoyl]-1,3-cyclohexanedione]	96.1	104	99.8 (inactive)	101 (inactive)
O=C1CC(=O)c2c(Cl)c(Cl)c(Cl)c(Cl)c21 [4,5,6,7-tetrachloro-1H-indene-1,3(2H)-dione]	101	103	117 (inactive)	99.1 (inactive)
O=c1cc(-c2ccccc2)[nH]c2nc(Cl)ccc12 [7-Chloro-4-hydroxy-2-phenyl-1,8-naphthyridine]	76.7	20.4	141 (active)	116 (inactive)
CCCCCC=CCC1OC1C(O)C=CCC=CCCCC(=O)O (centres undefined) [Hepoxilin B3]	102	95	95.2 (inactive)	93.1 (inactive)
O=C(NOCC1CC1)c1ccc(F)c(F)c1Nc1ccc(I)cc1Cl	77.6	71	93.3 (inactive)	116 (inactive)
CC(C)C(N)C(=O)OCCOCn1cnc2c(=O)nc(N)[nH]c21 (centres undefined) [Valaciclovir]	99.8	104	102 (inactive)	109 (inactive)
